# Assay results: PubChem BioAssay (EPA / NIEHS)
# Active and inactive are the calls of the source. The calls were made as follows: active = hit-call score of the fitted dose curve at least 0.9, where 1 is the maximum; inactive = score below 0.9.
# Read-out: TIMP metallopeptidase inhibitor 1 (TIMP1), TIMP1 (gene 7076)
# Test: BSK_hDFCGF_TIMP1: BioMAP Diversity Plus: hDFCGF Assay for TIMP metallopeptidase inhibitor 1 (TIMP1) Biomarker Activity (AID 2283062)
# Conditions: primary human foreskin fibroblasts; actives raise or lower the signal
# Procedure: BSK_hDFCGF is a cell-based, multiplexed-readout assay that uses foreskin fibroblast, a human skin primary cell, with measurements taken at 24 hours after chemical dosing in a 96-well plate.BSK_hDFCGF_TIMP1 is an assay component measured in the BSK_hDFCGF assay. It measures TIMP-1 antibody related to regulation of gene expression using ELISA technology.Data from the assay component BSK_hDFCGF_TIMP1 was analyzed into 1 assay endpoint. This assay endpoint, BSK_hDFCGF_TIMP1, was analyzed with bidirectional fitting relative to DMSO as the negative control and baseline of activity. Using a type of binding reporter, gain or loss-of-signal activity can be used to understand changes in the signaling as they relate to the gene TIMP1. Furthermore, this assay endpoint can be referred to as a primary readout, because this assay has produced multiple assay endpoints where this one serves a signaling function. To generalize the intended target to other relatable targets, this assay endpoint is annotated to the protease inhibitor intended target family, where the subfamily is metalloproteinase inhibitor.
# The levels of cell surface (or secreted, indicated by the prefix "s") biomarker endpoints were measured by ELISA. Overt cytotoxicity to cells in confluent adherent cultures (all systems other than the BT system) was assessed by measuring total protein levels using sulforhodamine B (SRB) staining in parallel cultures at the time of biomarker measurements, indicated as SRB endpoints. For proliferation assays for adherent cell types, individual cell types are cultured at sub-confluence and relative cell numbers quantified by SRB staining at time points optimized for each system (48 h: 3C and CASM3C systems; 72 h: BT and HDF3CGF systems; 96 h: SAg system). SRB was performed by staining cells with 0.1% SRB after fixation with 10% TCA and reading wells at 560 nm.Viability and proliferation of PBMC (T cells) was quantified by Alamar Blue reduction for the SAg and BT systems. For PBMC viability (referred to as PBMC Cytotoxicity within the assay endpoint names), cells were plated (75,000/well in a 96-well plate) and then chemical samples added for 1 h before addition of activators, SEB and TSST-1 (20 ng/mL final concentration each). Cells were incubated for 90 h. Then, Alamar Blue (20 uL/well) (Invitrogen, Cat DAL1100) was added for 6 h, and the plates were read with a fluorescence microplate reader at 546/580 nm (excitation/emission). For PBMC proliferation, cells were plated and activated as above but incubated for only 16 h prior to addition of Alamar Blue. Plates were read after 6 h.
Structure (SMILES),outcome,AC50
CC(=O)Nc1ccccc1O,inactive,–
c1ccc2c(c1)c1cccc3ccc4cccc2c4c31,inactive,–
Nc1cc([N+](=O)[O-])ccc1O,inactive,–
OC[C@H]1O[C@H](O[C@]2(CCl)O[C@H](CCl)[C@@H](O)[C@@H]2O)[C@H](O)[C@@H](O)[C@H]1Cl,inactive,–
CC(=O)OCCC(C)CC(C)(C)C (stereo not given),inactive,–
O=C1OC2(c3cc(Br)c(O)c(Br)c3Oc3c2cc(Br)c(O)c3Br)c2c(Cl)c(Cl)c(Cl)c(Cl)c21,–,11.5 µM (active)
Cc1ccc(Nc2ccc(O)c3c2C(=O)c2ccccc2C3=O)cc1,inactive,–
Cc1ccc(O)c(C(C)(C)C)c1,–,27.6 µM (active)
CC(C)(COC(=O)c1ccccc1)COC(=O)c1ccccc1,–,34.3 µM (active)
CC1CCC(C(C)CS)CC1S (stereo not given),–,6.08 µM (active)
Cc1cc(C2(c3cc(C)c(O)cc3C)OS(=O)(=O)c3ccccc32)c(C)cc1O,inactive,–
BrC1CCC(Br)C(Br)CCC(Br)C(Br)CCC1Br (stereo not given),inactive,–
CCCCCCCCCC=O,inactive,–
CC(C)c1ccc(C(C)C)cc1,inactive,–
CC(=O)[C@H]1CC[C@H]2[C@@H]3CC=C4C[C@@H](O)CC[C@]4(C)[C@H]3CC[C@]12C,inactive,–
O=[N+]([O-])c1cc(C(F)(F)F)ccc1Cl,inactive,–
c1ccc2sc(SN(C3CCCCC3)C3CCCCC3)nc2c1,inactive,–
O=C(O)C[C@H](O)C[C@H](O)/C=C/c1c(C2CC2)nc2ccccc2c1-c1ccc(F)cc1,inactive,–
C#C[C@]1(O)CC[C@H]2[C@@H]3CCC4=Cc5oncc5C[C@]4(C)[C@H]3CC[C@@]21C,inactive,–
CC1COc2ccccc2N1C(=O)C(Cl)Cl (stereo not given),inactive,–

Structure (SMILES),outcome,AC50
CCCCCCCCCCCCCCCCCC(=O)OCC(CC)CCCC (stereo not given),inactive,–
CCn1c2ccccc2c2cc(N)ccc21,inactive,–
CCCCC(CC)COC(=O)/C=C\C(=O)OCC(CC)CCCC (stereo not given),inactive,–
CCCCC/C=C/C=C/C=O,–,12.7 µM (active)
O=P(c1ccccc1)(c1ccccc1)c1ccccc1,inactive,–
O=C1CCCCCCCCCCCCCCO1,inactive,–
CCc1c(C)cc(N)c(CC)c1N,inactive,–
O=C(O)c1cn(-c2ccc(F)cc2)c2cc(N3CCNCC3)c(F)cc2c1=O,inactive,–
Cc1ccc2n[nH]nc2c1,inactive,–
O=C(O)c1cn(C2CC2)c2cc(N3CCNCC3)c(F)cc2c1=O,inactive,–
O=C(O)c1ccc([N+](=O)[O-])cc1,inactive,–
COC(=O)c1ccc(C)cc1,inactive,–
CNC[C@H](O)c1cccc(O)c1,inactive,–
C=C[Si](OCC)(OCC)OCC,inactive,–
C=C(C)C(=O)O[C@H]1C[C@@H]2CC[C@@]1(C)C2(C)C,–,20 µM (active)
Nc1cc([N+](=O)[O-])ccc1Cl,inactive,–
N#Cc1ccc(CC(=NNC(=O)Nc2ccc(OC(F)(F)F)cc2)c2cccc(C(F)(F)F)c2)cc1,inactive,–
CCC(=O)OCc1ccccc1,inactive,–
CCCCC(CC)COCCC#N (stereo not given),–,20 µM (active)
NCCNCCN,inactive,–
